Screening results deposited in PubChem BioAssay by Broad Institute.
CaV13 ICDI inh – Disruptors of the CACNA1D IQ motif to Ca2+-dependent inactivation inhibitor domain association, primary screening, Förster resonance energy transfer in intact living …; 340,000 compounds, 0.098% hits; HEK cells, CFP/YFP FRET ICDI-IQ, plate reader, 10 min; percent FRET-ratio fall versus neutral wells; inhibition, % at 12.3 µM; AID 743397;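 active means mean replicate inhibition of at least 30% and at least 1% of replicates passing that level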;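 further: 0% = median of the neutral control wells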
PGC1a acetyl inh – lowers PGC1a acetylation signal in U2OS cells; AlphaScreen anti-acetyl-lysine; with virally co-expressed GCN5 acetyltransferase; inhibition, % at 15.6 µM; 350,000 compounds, 0.17% hits; AID 651687;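 active means every replicate shows inhibition of at least 40%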;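 further: 0% = neutral control wells and 100% = positive control wells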
ERAP1 HTS inh – inhibitors of human ERAP1 aminopeptidase. 340,000 compounds, 0.15% hits. inhibition, % at 10.7 µM. recombinant ERAP1, Leu-AMC fluorescence, 60 min;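 active means mean replicate inhibition of at least 30%, or all replicates individually reaching that 30% level; inactive means mean below 30% and not every replicate reaching it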;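 further: 0% = neutral control wells and 100% = L-leucinethiol positive control wells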
GSIS activator – primary screen for activators of insulin secretion dependent on glucose, INS-1E cells, GLuc reporter luminescence. INS-1E GLuc reporter insulin secretion, 2-3 h. activation, % at 16.6 µM. 370,000 compounds, 0.61% hits;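 active means lowest replicate activation of at least 40%, so every replicate reaches that level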;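 further: 0% = median of neutral control wells and 100% = median of IBMX positive control wells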
DENV2 CPE – inhibitors of DENV2 cytopathic effect. DENV2-infected cells, cytopathic effect rescue, plate reader. CPE inhibition, % at 9.99 µM. 350,000 compounds, 1.7% hits. AID 651640; in the data active means CPE inhibition above about 20%, passing the limit was not always enough; tested in BHK-21 cells;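 further: 0% = median of neutral control wells and 100% = median of positive control wells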
Ecoli rRNA inh – inhibitors of bacterial rRNA selective over humanized ribosomes; 350,000 compounds, 1.6% hits; GFP signal change (wild-type ribosome), % (no concentration beside the values); E. coli WT GFP vs humanized-ribosome RFP mutants, fluorescence, 24 h; active compounds read low; DMSO median 0, no signal -100;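 active means significant combined selectivity score with lowered wild-type GFP, culture density cut under 30%, mutant RFP and density less affected; inactive means any of these conditions unmet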
An asterisk follows results filed as active; . = not tested or not shown; + = active, no number; ! = a repeat was not active. The list is not random: actives were taken first. Their share in the collection is about 3.2%.

SMILES	CaV13 ICDI inh	PGC1a acetyl inh	ERAP1 HTS inh	GSIS activator	DENV2 CPE	Ecoli rRNA inh
O=[N+]([O-])c1cccc2c(S(=O)(=O)N3CCCCC3)cccc12	-3	.	-2	-9	53*	-13
COC(=O)c1c(C)[nH]c(C(=O)/C=C/c2ccccc2)c1C	-8	.	.	56*	.	.
CC(C)C#Cc1ccc2c(c1)O[C@@H](CN(C)C(=O)c1ccccn1)[C@H](C)CN([C@H](C)CO)S2(=O)=O	.	-15	4	1	-2	1
N=c1c(S(=O)(=O)c2ccccc2)cc2c(=O)n3ccccc3nc2n1Cc1ccco1	.	-10	.	.	.	.
CS(=O)(=O)Nc1ccc2c(c1)[C@H]1C[C@H](CC(=O)NCc3ccccc3F)O[C@H](CO)[C@H]1O2	.	0	0	-7	-5	1
C[C@H](CO)N1C[C@H](C)[C@H](CN(C)C)Oc2c(NC(=O)C3CC3)cccc2C1=O	.	0	-1	8	-7	3
COCC(C)n1c(C)cc(C(=O)CSc2nnnn2-c2ccc(O)cc2)c1C (stereo not drawn)	24	2	-1	-3	4	-28*
CC(C)(C)[C@H](N)C(=O)N[C@H]1CCC2C3CC=C4C[C@@H](O)CC[C@]4(C)C3CC[C@@]21C (stereo partly drawn)	-12	10	-1	202*	5	-40
Cc1c(CCC(=O)O)c(=O)oc2c(C)c3occ(-c4ccc(Br)cc4)c3cc12	-4	.	4	2	-10	-16*
CN(C)Cc1c(O)ccc2c(=O)c(-c3ccccc3)c(C(F)(F)F)oc12	-2	.	0	7	4	-32*
CCC(Sc1nc(C)cc(C)n1)C(=O)Nc1nccs1 (stereo not drawn)	.	2	3	55*	-8	1
CNC(=S)NC1CC2CCCC(C1)N2Cc1ccccc1OC (stereo not drawn)	-5	12	-5	-2	6	-17*
Cc1noc(C)c1NC(=O)N1C[C@H](O)COC[C@@H]2O[C@H](CC(=O)NCC3CCCCC3)CC[C@H]21	.	-9	1	5	-6	2
COc1ccc(S(=O)(=O)Nc2ccc3c(c2)CC(=O)N([C@H](C)CO)C[C@@H](C)[C@H](CN(C)Cc2ccncc2)O3)cc1	.	2	1	13	0	1
Cc1ccccc1S(=O)(=O)N1CC(=O)N2[C@H](CO)[C@@H](c3ccc(C#CC4CC4)cc3)[C@H]2C1	.	-5	1	7	5	-15
O=C(c1ccccc1)c1ccc(-c2ccc(O)cc2)cc1	-21	.	-9	-3	1	-28*
O=C(CNCc1ccc(Cl)cc1)Nc1ccc(C(=O)N2CCCCCC2)cc1	-7	-5	1	-18	14	-30*
O=C(c1ccccc1)N1N=C(c2cccs2)CC1c1ccccc1O (stereo not drawn)	-5	-5	-2	-6	-5	-21
C[C@H](CO)N1C[C@H](C)[C@@H](CN(C)S(=O)(=O)c2ccc(Cl)cc2)Oc2ccc(NS(C)(=O)=O)cc2C1=O	.	4	.	-2	.	-1
C[C@H](CO)N1C[C@H](C)[C@@H](CN(C)Cc2ccc(C(=O)O)cc2)OCCCC[C@H](C)Oc2ccc(NC(=O)Nc3ccccc3)cc2C1=O	.	4	-20	5	-9	1
CN1C(=O)c2cc(NC(=O)NC3CCCC3)ccc2OC[C@H]2O[C@H](CC(=O)O)CC[C@@H]21	.	-4	0	8	-2	2
Cc1onc(-c2c(Cl)cccc2Cl)c1C(=O)NC1CCCCC1	-3	-19	-1	-41	7	-40
C[n+]1ccccc1/C=N/O	-4	11	92*!	14	-6	5
C[C@@H]1CN([C@@H](C)CO)C(=O)c2cc(NS(=O)(=O)c3ccc(Cl)cc3)ccc2O[C@@H](C)CCCCO[C@H]1CN(C)S(=O)(=O)c1cccs1	.	1	-1	1	36*	-5
O=C(C[C@H]1CC[C@H](NC(=O)c2ccncc2)[C@H](CO)O1)NCc1ccncn1	.	3	0	7	3	0
SMILES	CaV13 ICDI inh	PGC1a acetyl inh	ERAP1 HTS inh	GSIS activator	DENV2 CPE	Ecoli rRNA inh
N/C(=N\OC(=O)COc1ccc(Cl)cc1Cl)c1cccnc1	-4	-1	.	60*	.	.
CCOC(=O)c1sc2ncc([N+](=O)[O-])cc2c1N	-5	.	-1	8	-5	-36*
CC(C)NC(=O)N(C)C[C@H]1Oc2ccc(N(C)C)cc2CC(=O)N(C)C[C@H]1C	.	.	.	4	.	-1
CO[C@H]1CN(C)C(=O)c2ccc(NC(=O)NC(C)C)cc2OC[C@@H](C)N(S(C)(=O)=O)C[C@@H]1C	.	14	.	-4	43*	2
CC(C)CC(COCc1ccc(Cl)cc1)N1CCN(C(=O)c2ccc(Cl)cc2Cl)CCC1=O (stereo not drawn)	-5	3	.	1	100*	-5
N#Cc1c(N)nc(SCc2ccccc2)c(C#N)c1-c1ccco1	-8	0	0	-28	.	-43*
CO[C@@H]1CN(C)C(=O)c2ccc(NC(=O)C3CC3)cc2OC[C@H](C)NC[C@H]1C	.	5	-1	15	-5	2
CCC1=[N+](C)c2cccc3cccc(c23)N1C	-7	-9	36*	1	6	11
O=c1c2ccccc2nc2c3ccccc3c(NCc3ccccn3)nn12	-21	.	-1	1	2	-24
O=C(O)c1ccc(N2N=C(c3ccccc3)CC2c2ccccc2)cc1 (stereo not drawn)	115*	10	-85	-29	5	-30
Cc1noc(C)c1NC(=O)Nc1cccc2c1O[C@@H](CN(C)Cc1ccc(-c3ccccc3)cc1)[C@H](C)CN([C@H](C)CO)C2=O	.	-5	0	-27	39*	-7
CC(=O)NC[C@H]1[C@@H](c2ccc(-c3cccc(F)c3)cc2)[C@H](CO)N1C(C)=O	.	0	0	3	7	0
CO[C@@H]1CN(C)C(=O)c2ccc(NC(=O)C3CC3)cc2OC[C@@H](C)N(Cc2cc(F)ccc2F)C[C@H]1C	.	2	1	-36	-3	-6
Cc1ccc(S(=O)(=O)N(C)C[C@@H]2Oc3ccc(NC(=O)Nc4c(C)noc4C)cc3C(=O)N([C@H](C)CO)C[C@H]2C)cc1	.	3	-5	5	-12	1
CO[C@@H]1CC[C@@H]2CCOc3c(C#N)cccc3C(=O)N(C)[C@@H](C)C(=O)N(C)C[C@@H]1O2	.	.	-5	14	-2	2
